Consider seven compounds from ChEMBL document CHEMBL1961873, “Compounds: GSK PKIS; Assays: Nanosyn kinase panel” (2012).

Test [1] deals with Tyrosine-protein kinase Fyn (Homo sapiens) (UniProt P06241). The conditions noted are these: at 1 µM.
The target of test [2] is Tyrosine-protein kinase HCK (Homo sapiens) (UniProt P08631). The note with it: at 0.1 µM.
Test [3] shares this target. The note with it: at 1 µM.
Test [4] has as its target Insulin-like growth factor 1 receptor (Homo sapiens) (UniProt P08069). The conditions noted are these: at 0.1 µM.
Test [5] shares this target. The conditions noted are these: at 1 µM.
In test [6] the target is Insulin receptor (Homo sapiens) (UniProt P06213). The note with it: at 0.1 µM.
The target is the same in test [7]. The note with it: at 1 µM.
Test [8] has as its target Insulin receptor-related protein (Homo sapiens) (UniProt P14616). The conditions noted are these: at 0.1 µM.
Test [9] has the same target. The note with it: at 1 µM.
Test [10] has as its target T1, Tyrosine-protein kinase ITK/TSK (Homo sapiens) (UniProt Q08881).
T1 sequence (whole entry): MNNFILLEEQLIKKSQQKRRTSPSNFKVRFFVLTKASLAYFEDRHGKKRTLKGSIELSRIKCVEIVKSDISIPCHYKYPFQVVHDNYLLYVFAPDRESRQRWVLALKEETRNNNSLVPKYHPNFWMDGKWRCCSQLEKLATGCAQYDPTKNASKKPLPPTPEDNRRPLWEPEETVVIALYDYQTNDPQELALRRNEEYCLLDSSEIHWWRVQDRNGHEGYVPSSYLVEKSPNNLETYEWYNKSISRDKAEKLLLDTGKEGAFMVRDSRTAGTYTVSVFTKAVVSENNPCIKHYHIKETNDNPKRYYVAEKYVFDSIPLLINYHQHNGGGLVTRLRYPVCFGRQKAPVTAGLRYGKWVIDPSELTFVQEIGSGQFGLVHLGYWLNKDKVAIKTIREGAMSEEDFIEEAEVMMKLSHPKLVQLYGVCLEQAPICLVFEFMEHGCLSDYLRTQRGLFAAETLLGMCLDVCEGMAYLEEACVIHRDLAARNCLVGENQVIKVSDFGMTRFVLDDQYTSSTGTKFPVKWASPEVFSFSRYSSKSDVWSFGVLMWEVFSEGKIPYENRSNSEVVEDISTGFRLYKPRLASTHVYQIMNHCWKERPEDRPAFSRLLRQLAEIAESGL
The conditions noted are these: at 0.1 µM.

The target of test [11] is T1, Tyrosine-protein kinase ITK/TSK (Homo sapiens). The note with it: at 1 µM.
The target in test [12] is Tyrosine-protein kinase JAK1 (Homo sapiens) (UniProt P23458). The note with it: at 0.1 µM.
Test [13] shares this target. The note with it: at 1 µM.
In test [14] the target is Tyrosine-protein kinase JAK2 (Homo sapiens) (UniProt O60674). The conditions noted are these: at 0.1 µM.
Sequence of Tyrosine-protein kinase JAK2 (Homo sapiens) (O60674 whole entry): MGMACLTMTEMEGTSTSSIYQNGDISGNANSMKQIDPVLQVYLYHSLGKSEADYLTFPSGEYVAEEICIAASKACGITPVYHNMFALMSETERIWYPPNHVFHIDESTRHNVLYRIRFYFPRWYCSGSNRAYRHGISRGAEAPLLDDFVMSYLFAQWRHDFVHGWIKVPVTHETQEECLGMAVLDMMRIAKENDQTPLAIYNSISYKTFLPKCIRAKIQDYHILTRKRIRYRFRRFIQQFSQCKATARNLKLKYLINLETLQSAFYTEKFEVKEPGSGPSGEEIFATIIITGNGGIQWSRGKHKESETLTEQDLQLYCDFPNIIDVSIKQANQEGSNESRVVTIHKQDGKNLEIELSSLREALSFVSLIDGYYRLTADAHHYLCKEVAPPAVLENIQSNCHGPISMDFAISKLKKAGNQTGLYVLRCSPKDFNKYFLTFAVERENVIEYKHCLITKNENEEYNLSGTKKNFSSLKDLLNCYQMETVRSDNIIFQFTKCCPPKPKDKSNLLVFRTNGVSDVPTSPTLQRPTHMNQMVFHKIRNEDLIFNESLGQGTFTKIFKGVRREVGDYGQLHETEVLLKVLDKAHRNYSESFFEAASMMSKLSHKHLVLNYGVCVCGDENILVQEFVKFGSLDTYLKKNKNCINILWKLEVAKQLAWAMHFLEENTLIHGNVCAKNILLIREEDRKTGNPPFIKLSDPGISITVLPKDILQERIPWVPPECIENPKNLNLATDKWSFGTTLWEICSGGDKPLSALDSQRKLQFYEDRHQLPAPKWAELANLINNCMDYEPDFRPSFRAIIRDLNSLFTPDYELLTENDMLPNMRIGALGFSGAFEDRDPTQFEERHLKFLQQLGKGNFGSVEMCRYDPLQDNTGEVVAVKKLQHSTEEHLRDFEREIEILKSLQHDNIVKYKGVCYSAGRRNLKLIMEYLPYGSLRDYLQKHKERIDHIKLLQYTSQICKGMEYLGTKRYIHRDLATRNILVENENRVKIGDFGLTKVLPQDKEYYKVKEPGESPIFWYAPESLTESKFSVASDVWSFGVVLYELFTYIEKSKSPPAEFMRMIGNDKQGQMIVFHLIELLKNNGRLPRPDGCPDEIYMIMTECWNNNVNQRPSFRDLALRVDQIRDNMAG
The target is the same in test [15]. The note with it: at 1 µM.
Test [16] deals with T2, Tyrosine-protein kinase JAK3 (Homo sapiens) (UniProt P52333).
T2 sequence (whole entry): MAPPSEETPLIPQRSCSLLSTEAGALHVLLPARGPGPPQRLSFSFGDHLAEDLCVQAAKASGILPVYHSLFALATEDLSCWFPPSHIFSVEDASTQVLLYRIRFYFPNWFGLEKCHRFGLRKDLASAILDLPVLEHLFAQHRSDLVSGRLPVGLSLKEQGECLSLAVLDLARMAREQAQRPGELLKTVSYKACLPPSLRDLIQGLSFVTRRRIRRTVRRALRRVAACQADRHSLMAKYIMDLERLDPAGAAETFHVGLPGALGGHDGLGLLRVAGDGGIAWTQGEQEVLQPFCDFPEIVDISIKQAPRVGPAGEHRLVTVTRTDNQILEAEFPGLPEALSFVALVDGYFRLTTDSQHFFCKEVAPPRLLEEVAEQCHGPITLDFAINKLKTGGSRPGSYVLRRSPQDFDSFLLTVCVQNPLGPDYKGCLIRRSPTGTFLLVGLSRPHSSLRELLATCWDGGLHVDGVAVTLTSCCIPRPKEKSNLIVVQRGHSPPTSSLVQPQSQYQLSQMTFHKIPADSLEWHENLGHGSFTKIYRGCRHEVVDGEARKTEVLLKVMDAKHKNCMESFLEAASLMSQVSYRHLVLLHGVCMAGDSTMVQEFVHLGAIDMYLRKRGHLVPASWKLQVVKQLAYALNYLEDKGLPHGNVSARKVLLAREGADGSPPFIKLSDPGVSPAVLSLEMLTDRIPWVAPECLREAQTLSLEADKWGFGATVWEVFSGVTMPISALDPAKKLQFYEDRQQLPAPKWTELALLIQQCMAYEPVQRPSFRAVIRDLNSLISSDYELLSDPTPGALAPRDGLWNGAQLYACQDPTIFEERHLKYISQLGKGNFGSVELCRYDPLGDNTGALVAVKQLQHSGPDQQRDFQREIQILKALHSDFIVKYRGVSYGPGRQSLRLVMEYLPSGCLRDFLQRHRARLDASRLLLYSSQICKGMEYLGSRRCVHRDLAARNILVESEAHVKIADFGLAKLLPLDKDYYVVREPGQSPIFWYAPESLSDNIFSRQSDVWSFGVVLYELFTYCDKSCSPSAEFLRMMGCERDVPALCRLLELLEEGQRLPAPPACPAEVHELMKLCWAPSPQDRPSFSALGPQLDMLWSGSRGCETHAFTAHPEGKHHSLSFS
The note with it: at 0.1 µM.

Test [17] addresses T2, Tyrosine-protein kinase JAK3 (Homo sapiens). The note with it: at 1 µM.
Test [18] addresses Vascular endothelial growth factor receptor 2 (Homo sapiens) (UniProt P35968). The note with it: at 0.1 µM.
Test [19] shares this target. The conditions noted are these: at 1 µM.
In test [20] the target is Mast/stem cell growth factor receptor Kit (Homo sapiens) (UniProt P10721). The conditions noted are these: at 0.1 µM.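 Further: values are mean inhibition of KIT, from the GSK PKIS dataset.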

Sequence of Insulin receptor-related protein (Homo sapiens) (P14616 27-742 limits assumed): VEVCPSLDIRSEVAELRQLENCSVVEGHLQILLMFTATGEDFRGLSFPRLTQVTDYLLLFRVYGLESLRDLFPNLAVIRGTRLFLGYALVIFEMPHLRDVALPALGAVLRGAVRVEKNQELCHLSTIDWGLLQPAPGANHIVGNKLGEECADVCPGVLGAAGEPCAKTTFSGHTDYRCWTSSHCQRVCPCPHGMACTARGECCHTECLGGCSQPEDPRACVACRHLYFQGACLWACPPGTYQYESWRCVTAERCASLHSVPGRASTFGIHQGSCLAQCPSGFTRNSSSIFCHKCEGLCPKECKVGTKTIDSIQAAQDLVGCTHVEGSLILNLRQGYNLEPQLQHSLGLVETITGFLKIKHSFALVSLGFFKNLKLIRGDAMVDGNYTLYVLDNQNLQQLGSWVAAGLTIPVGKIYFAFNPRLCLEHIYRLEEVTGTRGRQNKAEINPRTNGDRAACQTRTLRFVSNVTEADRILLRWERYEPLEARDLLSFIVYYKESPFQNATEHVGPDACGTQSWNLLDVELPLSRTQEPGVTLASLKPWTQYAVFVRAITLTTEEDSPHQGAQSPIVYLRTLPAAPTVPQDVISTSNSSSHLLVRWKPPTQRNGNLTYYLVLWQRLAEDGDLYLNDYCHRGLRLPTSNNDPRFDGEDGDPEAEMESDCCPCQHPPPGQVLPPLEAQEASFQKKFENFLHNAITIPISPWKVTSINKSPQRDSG
Sequence of Insulin receptor-related protein (Homo sapiens) (P14616 747-1297 limits assumed): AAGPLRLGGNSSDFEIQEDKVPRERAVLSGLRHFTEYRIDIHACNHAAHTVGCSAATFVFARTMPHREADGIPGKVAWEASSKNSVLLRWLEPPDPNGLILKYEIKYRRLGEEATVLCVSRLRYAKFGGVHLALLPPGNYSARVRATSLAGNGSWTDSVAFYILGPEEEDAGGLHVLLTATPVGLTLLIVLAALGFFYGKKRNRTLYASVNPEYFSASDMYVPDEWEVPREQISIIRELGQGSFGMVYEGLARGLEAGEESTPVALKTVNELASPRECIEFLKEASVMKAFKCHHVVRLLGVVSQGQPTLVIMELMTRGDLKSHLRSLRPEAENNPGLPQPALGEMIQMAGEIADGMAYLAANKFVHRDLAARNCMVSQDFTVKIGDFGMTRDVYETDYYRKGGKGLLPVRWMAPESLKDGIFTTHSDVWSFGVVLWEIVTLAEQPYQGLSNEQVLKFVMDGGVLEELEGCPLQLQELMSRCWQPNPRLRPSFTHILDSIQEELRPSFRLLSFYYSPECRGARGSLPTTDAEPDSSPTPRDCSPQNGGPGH
Sequence of Tyrosine-protein kinase Fyn (Homo sapiens) (P06241 2-537 limits assumed): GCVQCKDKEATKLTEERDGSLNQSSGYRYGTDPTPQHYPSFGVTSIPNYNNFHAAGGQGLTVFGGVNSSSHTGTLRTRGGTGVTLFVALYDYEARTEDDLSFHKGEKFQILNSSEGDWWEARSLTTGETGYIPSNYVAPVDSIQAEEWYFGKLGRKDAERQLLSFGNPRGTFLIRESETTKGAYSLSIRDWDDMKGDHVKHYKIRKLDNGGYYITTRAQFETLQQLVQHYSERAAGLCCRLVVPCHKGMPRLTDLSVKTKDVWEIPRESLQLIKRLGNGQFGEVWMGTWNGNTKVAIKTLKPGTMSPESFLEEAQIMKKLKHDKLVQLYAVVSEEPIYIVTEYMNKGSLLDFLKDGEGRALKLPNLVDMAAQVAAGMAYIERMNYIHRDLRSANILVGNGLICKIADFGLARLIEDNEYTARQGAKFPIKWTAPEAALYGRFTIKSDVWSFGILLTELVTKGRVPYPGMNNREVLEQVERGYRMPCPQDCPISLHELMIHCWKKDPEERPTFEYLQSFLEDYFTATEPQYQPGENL
Sequence of Insulin-like growth factor 1 receptor (Homo sapiens) (P08069 31-736 limits assumed): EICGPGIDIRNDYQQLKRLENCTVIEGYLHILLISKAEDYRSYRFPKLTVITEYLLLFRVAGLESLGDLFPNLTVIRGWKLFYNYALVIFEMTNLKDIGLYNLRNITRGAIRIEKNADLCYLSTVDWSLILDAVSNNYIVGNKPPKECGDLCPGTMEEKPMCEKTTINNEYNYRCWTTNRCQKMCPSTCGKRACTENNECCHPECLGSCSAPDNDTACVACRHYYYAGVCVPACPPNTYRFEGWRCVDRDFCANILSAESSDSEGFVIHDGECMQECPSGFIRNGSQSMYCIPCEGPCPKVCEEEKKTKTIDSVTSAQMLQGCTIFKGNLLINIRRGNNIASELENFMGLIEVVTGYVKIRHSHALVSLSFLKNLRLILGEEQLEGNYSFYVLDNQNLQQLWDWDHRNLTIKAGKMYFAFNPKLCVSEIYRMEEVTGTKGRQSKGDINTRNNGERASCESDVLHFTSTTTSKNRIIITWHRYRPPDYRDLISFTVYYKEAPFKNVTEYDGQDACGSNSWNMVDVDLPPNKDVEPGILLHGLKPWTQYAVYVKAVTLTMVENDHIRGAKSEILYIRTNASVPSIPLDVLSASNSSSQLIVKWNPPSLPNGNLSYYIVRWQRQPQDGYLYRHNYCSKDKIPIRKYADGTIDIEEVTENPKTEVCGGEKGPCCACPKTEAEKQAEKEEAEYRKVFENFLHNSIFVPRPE
Sequence of Insulin-like growth factor 1 receptor (Homo sapiens) (P08069 741-1367 limits assumed): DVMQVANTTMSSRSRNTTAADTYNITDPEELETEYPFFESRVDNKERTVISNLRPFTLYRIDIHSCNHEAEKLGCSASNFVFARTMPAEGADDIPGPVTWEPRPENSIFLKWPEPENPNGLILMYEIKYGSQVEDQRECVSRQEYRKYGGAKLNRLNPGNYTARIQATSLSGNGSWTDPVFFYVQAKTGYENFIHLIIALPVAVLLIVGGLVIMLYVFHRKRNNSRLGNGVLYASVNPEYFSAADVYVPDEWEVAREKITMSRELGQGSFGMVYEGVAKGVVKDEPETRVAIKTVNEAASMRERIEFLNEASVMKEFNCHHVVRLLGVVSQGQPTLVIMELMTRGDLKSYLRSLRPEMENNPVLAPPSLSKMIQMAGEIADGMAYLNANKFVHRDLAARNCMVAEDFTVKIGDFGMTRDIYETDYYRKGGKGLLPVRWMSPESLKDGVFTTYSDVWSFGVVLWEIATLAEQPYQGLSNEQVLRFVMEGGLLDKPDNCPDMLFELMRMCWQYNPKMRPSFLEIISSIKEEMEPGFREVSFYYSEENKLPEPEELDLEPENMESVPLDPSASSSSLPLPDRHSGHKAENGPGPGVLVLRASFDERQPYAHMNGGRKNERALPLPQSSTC
Sequence of Tyrosine-protein kinase HCK (Homo sapiens) (P08631 2-526 limits assumed): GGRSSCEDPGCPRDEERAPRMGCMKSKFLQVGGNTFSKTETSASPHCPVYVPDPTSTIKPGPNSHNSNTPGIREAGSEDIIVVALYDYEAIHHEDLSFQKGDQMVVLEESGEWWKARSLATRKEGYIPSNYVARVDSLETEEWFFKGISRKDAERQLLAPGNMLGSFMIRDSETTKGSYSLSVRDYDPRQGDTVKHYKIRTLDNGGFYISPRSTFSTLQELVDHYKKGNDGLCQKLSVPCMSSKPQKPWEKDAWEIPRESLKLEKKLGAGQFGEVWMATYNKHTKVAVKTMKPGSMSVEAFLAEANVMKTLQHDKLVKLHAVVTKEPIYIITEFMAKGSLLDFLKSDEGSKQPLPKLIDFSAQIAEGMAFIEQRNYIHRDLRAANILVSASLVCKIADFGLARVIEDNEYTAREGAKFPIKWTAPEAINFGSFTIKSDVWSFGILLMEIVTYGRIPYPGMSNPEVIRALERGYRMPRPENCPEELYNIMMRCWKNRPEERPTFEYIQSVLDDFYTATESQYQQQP

A word on the inhibition: it is the relative decrease from the control value, in per cent. In the case of `NCc1ccc(-c2nc(-c3ccc(Cl)c(O)c3)c(-c3ccncc3)[nH]2)cc1`, the inhibition in [1] is 31.8%; in [2] it was 12.9%; in test [3], 55.1%; in [4], -0.62%; in [5], -0.25%; in test [6], 0.74%. Moreover, the inhibition in [7] was 2.07%; in [8], -0.06%; in [9] it was -1.54%; in test [10] it was 0.2%; in test [11], 1.29%; in test [12] it was -0.11%. The inhibition in [13] was found to be 2.34%; in test [14], 0.65%; in test [15], 0.75%; in test [16], 1.4%; in test [17], 1.41%; in test [18], 69.2%. Besides, the inhibition in test [19] was 74.8%; in test [20], 0.79%.
With `COc1cc(C)c(NC(=O)CN(C)C)cc1Nc1nc(Nc2cccc(F)c2C(N)=O)c2cc[nH]c2n1`, the inhibition was 2.42% in test [1]; 4.13% in test [2]; 3.71% in [3]; 93.6% in [4]; 95.5% in [5]; 99.9% in test [6]. The inhibition was determined as 99.9% in test [7]; 90.8% in test [8]; 97.7% in [9]; 1.36% in test [10]; 1.95% in test [11]; 2.55% in test [12]. The inhibition in test [13] is -4.44%; in test [14], 0.46%; in test [15] it was 0.22%; in test [16], 0.71%; in [17], -1.63%; in test [18], 3.26%. Further, the inhibition in test [19] stood at 4.13%; in test [20], 2.98%.
Take `CN1CCC(C(=O)Nc2n[nH]c3nnc(-c4ccccc4)cc23)CC1`: the inhibition in test [1] was determined as 3.89%; in test [2], 3.42%; in test [3], 7.61%; in test [4], 3.98%; in test [5], 4.17%; in [6], 7.76%. The inhibition in [7] amounted to 4.86%; in test [8], 1.63%; in test [9] it was 2.13%; in test [10], 1.35%; in test [11], 2.38%; in test [12], 4.13%. The inhibition in test [13] was 17.6%; in [14], 1.08%; in test [15], 1.05%; in test [16], -1.09%; in [17] it was -0.3%; in test [18], 2.34%. The inhibition in test [19] turned out to be 10.6%; in test [20] it was 4.36%.
For the compound `CN(C)c1cc2c(Nc3ccc4nc(Cc5ccccc5)[nH]c4c3)ncnc2cn1`, the inhibition in test [1] stood at 27.7%; in [2] it was 11.5%; in [3], 30.6%; in test [4], 6.59%; in test [5] it was 11.5%; in [6] it was 7.56%. The inhibition was found to be 8.05% in [7]; 3.36% in test [8]; 4.95% in test [9]; 1.45% in test [10]; 1.51% in test [11]; 5.67% in [12]. The inhibition is 8.16% in test [13]; 2.34% in test [14]; 1.44% in [15]; -1.29% in [16]; -1.24% in test [17]; 7.5% in test [18]. The inhibition in [19] was found to be 10.4%; in test [20], 4.97%.
As to `CCn1c(-c2nonc2N)nc2c(N3CCCC3)nccc21`, the inhibition in test [1] was 0.7%; in [2] it was -0.01%; in test [3], 2.43%; in test [4] it was 0.23%; in test [5], 2.72%; in [6], 1.98%. Besides, the inhibition in test [7] was -1.23%; in test [8] it was -2.24%; in test [9], -0.91%; in test [10] it was 0.23%; in test [11], -0.14%; in [13], -2.79%. Besides, the inhibition in test [14] is -0.66%; in [15] it was -1.59%; in test [16], -0.2%; in test [17], 2.23%; in test [18] it was 1.32%; in [19] it was 6.67%. Also, the inhibition in test [20] was -1.56%.
In the case of `Cc1nn(C)c2cc(N(C)c3ccnc(Nc4cccc(S(N)(=O)=O)c4)n3)ccc12`, the inhibition stood at 28.7% in test [1]; 12.8% in test [2]; 50.2% in [3]; 1.89% in test [4]; 7.04% in test [5]; 8.17% in test [6]. Besides, the inhibition worked out at 3.38% in test [7]; 0.14% in [8]; 0.9% in [9]; 1.53% in test [10]; 8.33% in test [11]; 12.3% in test [12]. For the same compound, the inhibition is 54.9% in [13]; 7.43% in test [14]; 59.5% in test [15]; -0.24% in [16]; 27.3% in [17]; 45.4% in [18]. Moreover, the inhibition in test [19] turned out to be 68.5%; in test [20], 47%.
With `COc1cccc(-n2ncc3c(N/N=C/c4cccc(F)c4)ncnc32)c1`, the inhibition in test [1] is 31.5%; in test [2] it was 5.13%; in test [3], 20.8%; in test [4], -6.82%; in [5] it was -4.04%; in test [6] it was 6.33%. The inhibition in test [7] is 5.41%; in test [8], 0.81%; in [9], 0.48%; in test [10], -3.25%; in [11], -2.13%; in [12], 2.37%. Also, the inhibition in test [13] is 2.01%; in test [14] it was 1.22%; in [15] it was 1.44%; in test [16], -4.29%; in test [17] it was 0.79%; in test [18] it was 10.1%. Further, the inhibition turned out to be 34.1% in [19] and 3.25% in test [20].
